Compounds without any hit were thinned out: in the full panel of roughly 83,000, 20% have a hit.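 Results are percent growth after 48 hours of single-concentration exposure. 100 means growth as in untreated cells, lower positive values show inhibition; negative values down to -100 show cell death.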 A number with no mark means an inactive call. The source made the active and inactive calls. The calls were made as follows: active = growth percent below 10; inactive = the rest.
Each compound was assayed on HT29 colon (assay: NCI-60 one-dose screen, 48 h (100 = growth as untreated, 0 = no growth, -100 = all killed)). Settings: 10 µM.
Clc1ccc(/C=C2\CCCC3C2=Nc2ccccc2NC3c2ccc(Cl)cc2)cc1 (stereo not given) was tested, and the growth was 16%.
CCC(c1ccc(OC)cc1)C(CC)c1ccc(O)c(CN2CCN(C)CC2)c1 (stereo not given) showed a growth of 12.1%.
With CC[C@@H](C(=O)[C@H](C)[C@H](O)[C@@H](C)[C@H]1O[C@H]([C@@H](CC)C(=O)N(CC)CC)CC[C@H]1C)C1O[C@]2(C=C[C@@H](O)[C@]3(CC[C@@](C)([C@H]4CC[C@](O)(CC)[C@H](C)O4)O3)O2)[C@H](C)C[C@@H]1C (stereo not given in full) the growth was 13.8%.
With c1ccc(/C(=N\Nc2ccc3ccccc3n2)c2ccccn2)cc1 the growth was 26.2%.
O=C(NCCCNS(=O)(=O)c1ccc(Cl)cc1)Nc1ccc(-n2cc(-c3ccncc3)c(-c3ccc(Cl)c(O)c3)n2)cc1 was tested, and the growth was 0.25% (active).
Nc1ncnc2c1ncn2C1(CO)OCC(O)C(O)C1O (stereo not given) gave a growth of 88.8%.
Compound CN(C)CCOc1ccc(-c2nc3sccn3c2-c2ccnc(S(C)(=O)=O)n2)cc1 has a growth of 103%.
CC[C@H]1OC(=O)[C@H](C)[C@@H](O[C@H]2C[C@@](C)(OC)[C@@H](O)[C@H](C)O2)[C@H](C)[C@@H](O[C@@H]2O[C@H](C)C[C@H](N(C)C)[C@H]2O)[C@](C)(OC)C/C(C)=C2/O[C@@]1(C)C=C2C was tested, and the growth was -7.11% (active).
COc1cc(/C=C2\CCCC3=C2NC(N)=NC3c2cc(OC)c(OC)c(OC)c2)cc(OC)c1OC (stereo not given) was tested, and the growth was -35.4% (active).
O=[N+]([O-])c1cccc(/C=N/NC(=S)NC23CC4CC(CC(C4)C2)C3)c1 was tested, and the growth was 88.7%.

— PubChem BioAssay (NCI)
